Test results from PubChem BioAssay AID1845225 (National Center for Advancing Translational Sciences (NCATS), 2023).
Results filed as inconclusive are left out. Calls come from the whole dose curve; as a rule, active = well fitted curve in the direction sought with a large enough effect; inconclusive = small, poorly fitted or top-dose-only effect, or effect the other way, or another doubt; inactive = no such curve, though single readings can be large or run the other way.

experiment: Confirmatory redox qHTS assay for identification of artifact compounds.; conditions: Amplex Red/HRP redox cycling with DTT, fluorescence; series mostly up to 39 µM; redox activity vs DA3003: at the top concentration
Excerpt: PI: Alexander Tropsha Ph.D. UNC Eshelman School of Pharmacy University of North Carolina, Chapel Hill, North Carolina Hits from high-throughput screening (HTS) of chemical libraries are often false positives due to their interference with the assay detection technology. In response to this problem, we generated the largest publicly available library of chemical liabilities and developed a free webtool to predict HTS artifacts, both of which are described herein. More specifically, we generated, curated, and integrated HTS datasets for thiol reactivity, redox activity, and luciferase (firefly and nano) activity. Using these curated datasets, we developed and validated several Quantitative Structure-Interference Relationship (QSIR) models to predict nuisance behavior. […] These models were employed for virtual profiling of the National Center for Advancing Translational Science's (NCATS) in-house library, and 256 compounds for each assay were selected for the experimental validation of nuisance behavior. The BA for these external predictions ranged from 58 to 78% for compounds within the applicability domains of the models. […] The models developed in this study, along with aggregation models previously developed by our group (SCAM Detective) were implemented in "Liability Predictor," an online tool which may be used as part of chemical library design or for triaging HTS hits. Both the models and the curated datasets are publicly available at https://liability.mml.unc.edu/.
PROTOCOL TABLE SEQUENCE No. (e.g., 1, 2, 3, etc.); […] (e.g., Cells, Incubation, Reagent, etc.); VALUE; DESCRIPTION. 1; Reagent; 3 uL; Amplex Red and HRP mixture. 2; Compounds and control; 16 nL; Kalypsis pin tool (Wako USA) equipped with a 1536-well pin head. 3; Incubation; 15 min. 4; Reagent; 1 uL; […]. 5; Incubation; 30 min. 6; Detection; Fluorescence, ViewLux microplate reader, 525 nm excitation, 598 nm emission. NOTES (numbers refer to Sequence numbers above) 1. 3 uL of a mixture containing Amplex Red (25 uM final concentration) and horseradish peroxidase (HRP; 250 mU/mL final concentration) in assay buffer (HBSS) was dispensed into all wells of a 1536-well assay plate (solid-bottom black plate; Greiner Bio One, Monroe, NC). 2. […] 3. 15 min. incubation at room temperature protected from light. 4. 1 uL of DTT (prepared fresh; final concentration 250 uM) was dispensed for a final assay volume of 4 uL. 5. Plates were centrifuged (121xg, 15 seconds) and incubated for 30 minutes at room temperature protected from light. 6. Samples were read for fluorescence (Ex/Em = 525(20)/598(25) nm) on a ViewLux CCD imager (PerkinElmer). Data were normalized to DMSO (0% activity) and DA3003 (10 uM final concentration; 100% activity) and the resulting percent inhibition data were fitted to a 4-parameter Hill equation using NCATS in-house software.

Redox activity vs DA3003, inactive:
CCOc1ccc(C(=O)N2CCC(c3nc(-c4ccc(S(=O)(=O)N5CCCC5)cc4)no3)CC2)cc1 7.69%, CCC(C)NC(=O)c1ccc2nc(-c3cccs3)c(-c3cccs3)nc2c1 (stereo not given) 5.15%, O=C(Nc1onc2c1CCCC2)c1ccc(Cl)cc1 -0.563%, CC(C)Oc1ccc(C(=O)N2CCC(c3nc4ccccc4s3)CC2)cc1 4.93%, C=C[C@@H]1C[C@@H](C=C)OP(=O)(O[C@@H](C=C)[C@@H](C)C(=O)OC)O1 (stereo not given in full) -1.09%, CCOC(=O)C(=O)NCC(c1cccnc1)N1CCN(c2ccccc2)CC1 (stereo not given) 5.49%, COc1cc2c(NC3CCN(C(C)C)CC3)nc(N3CCCN(c4ccccc4)CC3)nc2cc1OCCCN1CCCCC1 15.8%, COc1ccc(Cn2c(SCc3ccc(C(=O)NC4CCCCC4)cc3)nc3ccncc32)cc1 0.423%, CCOc1ccc(OCC)c(NS(=O)(=O)c2c(C)[nH]c(=O)[nH]c2=O)c1 -0.81%, CCOc1ccc2nc(N3CCC(C(=O)Nc4ccc(Br)cc4F)CC3)sc2c1 0.802%, Nc1ccc(F)cc1F -1.05%, O=C(NNCNNC(=O)c1ccncc1)c1ccncc1 2.59%, COc1ccc(N2CC(NC(=O)c3ccco3)CC2=O)cc1 (stereo not given) -0.833%, Cc1ccc(C)c(C(=O)N2CCC(c3nc4c(nnn4Cc4ccccc4)c(=O)[nH]3)CC2)c1 4.18%, CCOC(=O)c1ccccc1NC(=O)Cn1c(=O)n(-c2cccc(C)c2)c(=O)c2c1c1cc(C)ccc1n2C 0.665%, Cc1ccccc1S(=O)(=O)Nc1cnccc1C(=O)Nc1nc(-c2ccccc2)cs1 3.48%, CCOC(=O)Cc1cccc(-c2cc(CCCCCCc3ccc(O[C@H]4O[C@H](COC(C)=O)[C@@H](OC(C)=O)[C@H](OC(C)=O)[C@@H]4OC(C)=O)c(-c4cccc(CC(=O)OCC)c4)c3)ccc2O[C@H]2O[C@H](COC(C)=O)[C@@H](OC(C)=O)[C@H](OC(C)=O)[C@@H]2OC(C)=O)c1 0.744%, O=C(CN1C(=O)CCn2nc(-c3ccccc3)cc21)NCc1ccc(Cl)cc1 4.22%, FC(F)(F)c1ccccc1-c1nc(NCC23CC4CC(CC(C4)C2)C3)c2ccccc2n1 0.743%, COc1ccccc1CNC(=O)CCCn1c(=O)c2ccccc2n(CC(=O)Nc2ccc(C)cc2Cl)c1=O 2.83%, COc1cc2c(NC3CCN(C)CC3)nc(N3CCN(C)CC3)nc2cc1OCCOCCN(C)C 10.7%, COc1ccc(S(=O)(=O)N(CCc2ccccc2)CC(=O)Nc2cc(Cl)ccc2C)cc1 -0.652%, O=C(CSc1nnc2scc(-c3ccc(Cl)cc3)n12)Nc1cccc(C(F)(F)F)c1 -0.385%, COc1ccc(CCNC(=O)c2cc3c(-c4ccc(OC)c(OC)c4)nn(C)c3s2)cc1OC 2.45%, Cc1ccc(-n2ncc(C(=O)N3CCN(c4ccccn4)CC3)c2C2CCN(C(=O)OC(C)(C)C)CC2)cc1C 3.18%, CC1CCCCN1CCCNC(=O)Cn1ncc2c3ccccc3n(Cc3ccccc3)c2c1=O (stereo not given) 7.73%, Cc1ccc(NS(=O)(=O)c2ccc3c(c2)CCN(C(=O)C(F)(F)F)C3)cc1C 0.556%, CC(N)(C(=O)O)c1ccc(S(=O)(=O)O)cc1 (stereo not given) -0.72%, COc1ccc(NC(=O)Nc2cccc(-c3noc(C)n3)c2)cc1 -0.638%, COc1ccc(CCNC(=O)c2cc(=O)[nH]c3ccc(S(=O)(=O)N4CCCCC4)cc23)cc1OC 3.88%, COc1ccc(OC)c(NC(=O)Cn2c(=O)n(CC3CCCO3)c(=O)c3cc(OC)c(OC)cc32)c1 (stereo not given) 6.23%, COc1ccc(NC(=O)CSc2nc(-c3ccccc3)nc3c2Cc2c(CO)cnc(C)c2O3)cc1Cl 6.51%, O=S(=O)(c1cc(Br)c(Br)s1)N1CCN(c2ccccc2)CC1 -0.713%, CCOc1ccc(CCNC(=O)c2cnc3c(-c4ccccc4)c(C)nn3c2C)cc1OCC 3.51%, CC(C)C[C@H](N)C(=O)N[C@H](C(=O)N[C@H](C(=O)N[C@@H](Cc1ccc(O)cc1)C(=O)N1CCC[C@H]1C(=O)N[C@@H](Cc1c[nH]c2ccccc12)C(=O)N[C@H](C(=O)N[C@@H](CCC(N)=O)C(=O)N[C@@H](CCCN=C(N)N)C(=O)O)[C@@H](C)O)C(C)C)C(C)C -0.687% [at 4.35 µM], Cc1ccc(-c2nc3scc(CCNS(=O)(=O)c4ccc(F)c(C)c4)n3n2)cc1 1.44%, Cc1ccc(CNC(=O)c2c(-c3ccccc3Cl)noc2C)o1 4.64%, COC(=O)c1ccccc1NC(=O)[C@H]1O[C@@H]2OC(C)(C)O[C@@H]2[C@H]2OC(C)(C)O[C@H]21 5.32%, O=C1CCc2cc(S(=O)(=O)Nc3cccc(F)c3)ccc2N1 -0.966%, COc1ccccc1Cn1c(CNS(=O)(=O)c2ccc3c(c2)CCCC3)nc2cccnc21 7.55%
